Assay results taken from PubChem BioAssay AID717 (Columbia University Molecular Screening Center, 2007).
The whole screen tested about 91,000 compounds, of which about 40 (0.04%) were called active. No stated cut-off is given here; in the data, active means activation above about 37%; inactive means the rest. The list is a sample of the results.

What follows are compounds tested against Bifunctional epoxide hydrolase 2 (Homo sapiens) (UniProt P34913) (assay: soluble epoxide hydrolase activators, primary screen, biochemical, human sEH (AID 717)). Conditions: purified human sEH enzymatic activity, activator screen; at 2 µM; stronger effect = higher value.
Chain of Bifunctional epoxide hydrolase 2 (Homo sapiens) (P34913 whole entry, looked up): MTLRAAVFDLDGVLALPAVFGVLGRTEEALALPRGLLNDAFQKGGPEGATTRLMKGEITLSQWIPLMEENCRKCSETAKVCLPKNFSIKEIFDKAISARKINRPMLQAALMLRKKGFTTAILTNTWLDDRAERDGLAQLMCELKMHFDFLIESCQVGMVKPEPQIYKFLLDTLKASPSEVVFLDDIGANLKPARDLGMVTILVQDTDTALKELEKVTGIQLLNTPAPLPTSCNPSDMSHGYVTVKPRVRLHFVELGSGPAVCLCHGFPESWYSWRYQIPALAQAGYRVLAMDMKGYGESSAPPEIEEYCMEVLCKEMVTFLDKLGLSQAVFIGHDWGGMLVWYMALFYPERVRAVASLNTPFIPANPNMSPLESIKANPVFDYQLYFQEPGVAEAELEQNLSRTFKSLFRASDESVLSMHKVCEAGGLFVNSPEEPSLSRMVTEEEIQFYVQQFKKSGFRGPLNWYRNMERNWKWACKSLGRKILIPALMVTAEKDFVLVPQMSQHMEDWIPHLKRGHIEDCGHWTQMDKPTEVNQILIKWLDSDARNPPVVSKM

activation, inactive:
Cc1nc(SCC(=O)N2CC(=O)Nc3ccccc32)c2c(C)c(C)sc2n1 -1.1%
COc1ccc(Cc2nnc(SCC(=O)c3cccc([N+](=O)[O-])c3)n2C)cc1 16.7%
O=C(Nc1ccc2c(c1)OCCO2)c1ccc(Cl)c(S(=O)(=O)N2CCCCC2)c1 -77.7%
CCCCNC(=O)C(=O)c1ccccc1NC(C)=O -0.9%
CC(C)(CCl)C(=O)Nc1ccc(Sc2ccc(F)cc2)cc1 -29.2%
O=C(CCNS(=O)(=O)c1ccccc1C(F)(F)F)NCc1ccc2c(c1)OCO2 3.4%
COCCCNCC(=O)Nc1sc(C)c(C)c1C(=O)OC -1%
Cc1ccc(CNC(=O)C2CC(c3ccccc3[N+](=O)[O-])=NO2)o1 (stereo not given) 1.1%
Cc1c(NC(=O)CCCOc2ccccc2)cccc1[N+](=O)[O-] -9.6%
CCC(C)n1c(-c2cc(OC)c(OC)c(OC)c2)nc2nc3ccccc3nc21 (stereo not given) 0.8%
COc1cc(C(=S)N2CCOCC2)cc(OC)c1OC(=O)c1cc([N+](=O)[O-])c(C)c([N+](=O)[O-])c1 -3.8%
COc1ccc(/C=C(/NC(=O)c2ccc(C)cc2)c2nc3ccccc3[nH]2)cc1OC 4.1%
O=C(O)c1ccccc1-c1ccccc1C(=O)Nc1cccc2ccccc12 6.9%
O=C(Nc1nnc(CCOCCOCCc2nnc(NC(=O)c3ccco3)s2)s1)c1ccco1 -12%
CCn1c(SCc2ccc(C)cc2)nnc1-c1nn(-c2ccccc2)ccc1=O 17.2%
CC(Oc1ccc(F)cc1F)C(=O)/C=C/N(C)C (stereo not given) 0.5%
CCOC(=O)C1=C(C)Nc2sc(C(=O)c3ccc(Br)cc3)c(N)c2C1c1ccc(C(=O)OC)cc1 (stereo not given) -3.6%
Cc1cc([N+](=O)[O-])c(NC2CCCCC2)c([N+](=O)[O-])c1 3.5%
O=C(NCCc1ccccn1)c1cc(C(=O)C2CCCCC2)c[nH]1 9.3%
CC(C)c1cc(C(N)=O)c(NC(=O)c2cccc(COc3ccc(Br)cc3)c2)s1 -3.7%
Cc1ccc(NC(=S)NC2CCCC2)cc1 -29.3%
COC(=O)c1ccccc1OCC(=O)N1CCN(c2ccc(Cl)cc2)CC1 -44.9%
C=CCNc1cnn(-c2ccc(C)cc2)c(=O)c1Cl 0.5%
CCc1cccc2c(C=C(C#N)C#N)cn(CC(=O)N3CCCCC3)c12 5%
COCCCn1c(SCc2cccc(OC)c2)nc2cc(OC)c(OC)cc2c1=N -5.2%
C=CCNC(=O)c1sc(SC)cc1-c1ccc(Cl)cc1 14.9%
O=C(O)/C=C/C(=O)Nc1ccc(F)cc1F 6.8%
C/C(=N\NS(=O)(=O)c1cccc([N+](=O)[O-])c1)c1cc2ccccc2o1 -6%
COc1cccc(/C=N/NC(=O)c2cccc([N+](=O)[O-])c2)c1OS(=O)(=O)c1ccc(C)cc1 -13.5%
CCC(=O)OCc1c(C(F)(F)F)nn(C)c1Oc1cccc(C(F)(F)F)c1 -5.9%
Cc1nn(CC(=O)Nc2nc3ccccc3s2)c(C)c1[N+](=O)[O-] 8%
O=C(Cn1cncn1)N/N=C/c1c2ccccc2cc2ccccc12 -1.1%
CONC(=O)c1cc(OCC(F)(F)F)ccc1OCC(F)(F)F -7.2%
CC(=O)NS(=O)(=O)c1ccc(NC(=O)/C=C/c2ccccc2Cl)cc1 -14.4%
Cc1ccc(N2CCN(/N=C/c3cccs3)CC2)cc1 1.6%
CC(C)(C)NC(=O)NC(=O)COC(=O)CCC1CCCCC1 -0.5%
Cc1cc2c(cc1C)N(C(=O)CN1C(=O)c3ccccc3C1=O)C(C)(C)c1ssc(=S)c1-2 18.1%
O=C(NCc1cccnc1)c1cccnc1Sc1ccc(Cl)cc1 17.3%
N/C(=N\OC(=O)CCc1ccccc1)c1ccc(Cl)cc1 10.5%
CC1CCN(C(NC(=O)c2ccco2)C(=O)c2ccccc2)CC1 (stereo not given) -0.4%
CCCCCCCCOC1OC(CO)C(O)C(O)C1NC(C)=O (stereo not given) -6.6%
O=C(CSc1ccccc1)Nc1ccc(NC(=O)c2ccco2)cc1 -17.6%
CC(=O)c1cnn(-c2cc(Oc3ccc(F)cc3)ncn2)c1C 7.1%
O=C(NCCCCCCCCCNC(=O)C(F)(F)F)C(F)(F)F -6.7%
O=C(Nc1ccn(Cc2ccccc2F)n1)c1ccc(COc2ccc(Cl)cc2Cl)o1 -1.7%
